Experimental data reported in the supplement of paper PMC10338343.
± gives the standard deviation.

Legend:
[1] = system: MILI (PIWIL2) piRISC loaded with L1MC piRNA (26 nt); assay: pre-steady-state target cleavage rate (min^-1); guide: L1MC piRNA 5'p-UAACUAAAUACUAUGCAAGCUGUAGG; higher = faster piRNA-guided slicing of the target;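 also: 1 nM active piRISC with 0.1 nM target library at 33 °C single turnover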
Procedure, shortened: (§1)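 Active affinity-purified piRISC carrying one synthetic guide (1 nM) was mixed with a transcribed, DNA-blocked target RNA library […] in HEPES–potassium acetate buffer at 33 °C for 0–8 or 0–960 min, with or without 500 nM GTSF1 partner protein. Uncleaved targets were then sequenced and normalised to depth and to weakly complementary targets. Three trials were pooled, and k3 was capped at 0.0001 min^-1. A burst-and-steady-state fit was applied to obtain the pre-steady-state cleavage rate.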

[2] = system: EfPiwi piRISC loaded with L1MC piRNA (26 nt); assay: pre-steady-state target cleavage rate (min^-1); auxiliary factor: 500 nM Ephydatia muelleri Gtsf1; guide: L1MC piRNA 5'p-UAACUAAAUACUAUGCAAGCUGUAGG; MIWI and MILI are mouse PIWI proteins and EfPiwi is from a freshwater sponge; tags in brackets are library labels; higher = faster piRNA-guided slicing of the target
Procedure, shortened: as §1

[3] = auxiliary factor: 500 nM mouse GTSF1
[4] = auxiliary factor: none (no GTSF1)

Sequence	pre-steady-state target cleavage rate [1, 3]	pre-steady-state target cleavage rate [1, 4]	pre-steady-state target cleavage rate [2]
UCCUCCUACAGCUUGCAAAGUAUUUAGUAA	0.142 ± 0.016	0.00404 ± 0.0019	0.00609 ± 0.0029
UCCUGGAUCAGCUUGGAUAGUAUUUAGUUA	0.185 ± 0.013	0.00786 ± 0.0022	0.0092 ± 0.0025
UCCUGGAACAGCUUCCAAAGUAUUUAGUUA	0.137 ± 0.015	0.00525 ± 0.0018	0.00262 ± 0.0019
UCCUGGUAAGCUUGCAUAGUAUUUAGUUA	0.273 ± 0.017	0.0137 ± 0.0032	0.0168 ± 0.0044
UCCUGGAAUCAGCUUGCAUAGUAUUUAGUUA	0.278 ± 0.021	0.016 ± 0.0034	0.0198 ± 0.0068
UCCUCCUAGAGCAUGCAUAGUAUUUAGUUA	0.2 ± 0.019	0.00564 ± 0.0018	0.0163 ± 0.0058
UCCUGGAACAGCUUGCAUACUAUUUAGUUA	0.0842 ± 0.014	0.00298 ± 0.0025	0.00571 ± 0.0014
UCCUCCUACAGGAAGCAUAGUAUUUAGUAA	0.247 ± 0.018	0.00328 ± 0.0023	0.00397 ± 0.0031
UCCUGGAUGAGCUUGUAUAGUAUUUAGUUA	0.181 ± 0.015	0.0088 ± 0.0033	0.0538 ± 0.014
UCCUGCUACAGCUUGCAUAGUAUUUCAGUUA	0.335 ± 0.075	0.00409 ± 0.0028	0.00522 ± 0.0019
UCCUGGAACAGGUUGCAAAGUAUUUAGUUA	0.144 ± 0.013	0.00884 ± 0.003	0.0118 ± 0.0039
UCCUGGAUGUCGUUAGCAUAGUAUUUAGUUA	0.0539 ± 0.012	0.00456 ± 0.0029	0.00456 ± 0.0035
UCCUGGAUGAGCCUGCAUAGUAUUUAGUUA	0.157 ± 0.019	0.00748 ± 0.0033	0.032 ± 0.011
UCCUCCUACAGCUAGGAUAGUAUUUAGUUA	0.276 ± 0.015	0.00685 ± 0.0019	0.0581 ± 0.014
UCCUGGAACAGCAAGCAUAGUAUUUAGUUA	0.275 ± 0.018	0.00588 ± 0.0024	0.00853 ± 0.0027
UCCUGGUACAGCUUCGAUAGUAUUUAGUUA	0.187 ± 0.025	0.00848 ± 0.0025	0.00411 ± 0.0026
UCCUCCUACAGGUUGCAUAGUUUUUAGUUA	0.0349 ± 0.0064	0.00478 ± 0.0018	0.00915 ± 0.0022
